How the values were obtained:
Assay in all cases: log2 ratio of Biotin-Ahx-Ub-VS probe labelling (fragment/DMSO); higher = less target engagement (more negative = stronger competition), active = hit call of the paper (q ≤ 0.05, log2 ratio ≤ -1)
Details in all cases: compound concentration: 200 uM; treatment time: 3 h
USP19 = target: T1, USP19 (UniProt O94966)
T1 sequence (whole entry): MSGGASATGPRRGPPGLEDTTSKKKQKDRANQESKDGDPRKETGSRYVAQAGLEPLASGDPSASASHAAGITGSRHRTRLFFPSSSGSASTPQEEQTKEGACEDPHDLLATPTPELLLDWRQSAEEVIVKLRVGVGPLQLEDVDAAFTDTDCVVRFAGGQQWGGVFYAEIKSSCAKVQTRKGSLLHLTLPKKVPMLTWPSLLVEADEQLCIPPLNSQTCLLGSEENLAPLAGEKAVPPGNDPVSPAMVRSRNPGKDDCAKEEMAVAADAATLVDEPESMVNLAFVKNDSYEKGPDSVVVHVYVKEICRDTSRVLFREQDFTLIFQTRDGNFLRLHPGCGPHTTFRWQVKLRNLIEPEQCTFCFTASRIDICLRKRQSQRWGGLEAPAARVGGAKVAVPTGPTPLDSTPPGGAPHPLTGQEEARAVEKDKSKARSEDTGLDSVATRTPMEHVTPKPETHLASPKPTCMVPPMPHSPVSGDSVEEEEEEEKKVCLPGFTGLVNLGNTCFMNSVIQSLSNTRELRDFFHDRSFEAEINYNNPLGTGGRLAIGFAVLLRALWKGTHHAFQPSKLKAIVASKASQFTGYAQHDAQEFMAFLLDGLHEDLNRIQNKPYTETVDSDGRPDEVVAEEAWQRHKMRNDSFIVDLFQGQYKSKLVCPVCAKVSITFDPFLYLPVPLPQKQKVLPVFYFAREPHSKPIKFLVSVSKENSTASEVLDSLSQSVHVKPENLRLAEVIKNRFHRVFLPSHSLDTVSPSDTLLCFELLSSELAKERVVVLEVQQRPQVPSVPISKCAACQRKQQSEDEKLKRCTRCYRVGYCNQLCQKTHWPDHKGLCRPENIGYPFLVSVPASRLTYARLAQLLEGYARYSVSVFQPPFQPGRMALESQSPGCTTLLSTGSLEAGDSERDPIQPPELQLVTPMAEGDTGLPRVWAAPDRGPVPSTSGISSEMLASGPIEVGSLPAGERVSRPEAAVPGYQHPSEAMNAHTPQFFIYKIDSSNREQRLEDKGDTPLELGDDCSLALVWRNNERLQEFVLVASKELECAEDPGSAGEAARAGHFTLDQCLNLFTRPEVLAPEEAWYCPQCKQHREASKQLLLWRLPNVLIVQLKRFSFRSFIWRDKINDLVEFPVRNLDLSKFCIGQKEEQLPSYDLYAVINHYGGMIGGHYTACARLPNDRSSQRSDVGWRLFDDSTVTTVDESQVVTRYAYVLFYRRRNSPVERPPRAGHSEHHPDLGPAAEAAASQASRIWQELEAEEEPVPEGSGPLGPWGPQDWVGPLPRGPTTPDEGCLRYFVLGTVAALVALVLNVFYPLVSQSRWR
Outline: (§1)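 Each value is an average log2 ratio of fragment to vehicle, tested by unpaired t-test. The underlying Spectronaut label-free quantities were global-median-normalised, and only proteins with ≥2 unique peptides were included. Triplicate HEK293T lysate samples (495 µg) were exposed to fragment at 200 µM or vehicle for 3 h, then to Biotin-Ahx-Ub-VS at 0.5 µM final for 1 h, before NeutrAvidin enrichment of labelled DUBs, LysC and trypsin digestion, and diaPASEF LC-MS/MS.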

USP22 = target: T2, USP22 (UniProt Q9UPT9)
T2 sequence (whole entry): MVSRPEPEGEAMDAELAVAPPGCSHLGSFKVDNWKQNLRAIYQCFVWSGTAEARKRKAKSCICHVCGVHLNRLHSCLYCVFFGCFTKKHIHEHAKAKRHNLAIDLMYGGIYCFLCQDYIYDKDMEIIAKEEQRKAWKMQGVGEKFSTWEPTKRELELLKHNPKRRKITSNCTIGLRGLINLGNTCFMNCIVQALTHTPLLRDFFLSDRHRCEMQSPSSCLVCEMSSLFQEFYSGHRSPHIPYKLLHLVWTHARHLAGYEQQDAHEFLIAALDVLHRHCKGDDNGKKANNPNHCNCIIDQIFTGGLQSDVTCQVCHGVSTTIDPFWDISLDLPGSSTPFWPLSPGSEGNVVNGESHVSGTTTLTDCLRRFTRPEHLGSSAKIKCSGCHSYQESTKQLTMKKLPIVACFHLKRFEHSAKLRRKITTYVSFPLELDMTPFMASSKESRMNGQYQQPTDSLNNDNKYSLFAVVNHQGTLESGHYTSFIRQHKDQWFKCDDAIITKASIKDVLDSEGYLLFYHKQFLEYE
Outline: as §1

USP24 = USP24 (UniProt Q9UPU5)
Outline: as §1

USP25 = target: T3, USP25 (UniProt Q9UHP3)
T3 sequence (whole entry): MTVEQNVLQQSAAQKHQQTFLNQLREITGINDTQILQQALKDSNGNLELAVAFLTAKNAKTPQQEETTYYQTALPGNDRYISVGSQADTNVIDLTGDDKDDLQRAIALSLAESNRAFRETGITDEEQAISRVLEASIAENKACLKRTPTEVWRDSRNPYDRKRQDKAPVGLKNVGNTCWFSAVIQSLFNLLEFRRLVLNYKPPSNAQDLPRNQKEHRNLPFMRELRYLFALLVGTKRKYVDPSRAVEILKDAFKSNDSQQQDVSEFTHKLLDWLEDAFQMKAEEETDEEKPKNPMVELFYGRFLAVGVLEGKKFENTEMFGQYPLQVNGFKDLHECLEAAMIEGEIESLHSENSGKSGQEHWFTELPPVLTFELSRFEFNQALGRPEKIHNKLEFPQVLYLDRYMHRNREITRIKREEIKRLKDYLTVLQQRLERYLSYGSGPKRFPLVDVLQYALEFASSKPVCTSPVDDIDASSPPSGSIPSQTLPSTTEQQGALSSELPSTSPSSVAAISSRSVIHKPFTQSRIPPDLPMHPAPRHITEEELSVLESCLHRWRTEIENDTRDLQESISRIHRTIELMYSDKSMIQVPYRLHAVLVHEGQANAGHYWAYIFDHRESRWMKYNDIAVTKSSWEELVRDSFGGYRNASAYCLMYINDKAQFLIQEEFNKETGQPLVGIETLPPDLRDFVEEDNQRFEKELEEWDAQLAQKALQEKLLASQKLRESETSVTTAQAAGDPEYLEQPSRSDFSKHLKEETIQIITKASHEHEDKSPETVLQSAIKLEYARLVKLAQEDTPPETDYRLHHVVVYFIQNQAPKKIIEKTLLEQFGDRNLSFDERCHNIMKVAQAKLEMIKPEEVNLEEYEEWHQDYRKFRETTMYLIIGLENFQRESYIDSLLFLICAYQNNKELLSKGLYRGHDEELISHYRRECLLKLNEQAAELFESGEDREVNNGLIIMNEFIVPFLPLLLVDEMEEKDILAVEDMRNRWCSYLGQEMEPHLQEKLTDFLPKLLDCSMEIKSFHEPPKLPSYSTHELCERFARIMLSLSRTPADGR
Outline: as §1

USP28 = target: T4, USP28 (UniProt Q96RU2)
T4 sequence (whole entry): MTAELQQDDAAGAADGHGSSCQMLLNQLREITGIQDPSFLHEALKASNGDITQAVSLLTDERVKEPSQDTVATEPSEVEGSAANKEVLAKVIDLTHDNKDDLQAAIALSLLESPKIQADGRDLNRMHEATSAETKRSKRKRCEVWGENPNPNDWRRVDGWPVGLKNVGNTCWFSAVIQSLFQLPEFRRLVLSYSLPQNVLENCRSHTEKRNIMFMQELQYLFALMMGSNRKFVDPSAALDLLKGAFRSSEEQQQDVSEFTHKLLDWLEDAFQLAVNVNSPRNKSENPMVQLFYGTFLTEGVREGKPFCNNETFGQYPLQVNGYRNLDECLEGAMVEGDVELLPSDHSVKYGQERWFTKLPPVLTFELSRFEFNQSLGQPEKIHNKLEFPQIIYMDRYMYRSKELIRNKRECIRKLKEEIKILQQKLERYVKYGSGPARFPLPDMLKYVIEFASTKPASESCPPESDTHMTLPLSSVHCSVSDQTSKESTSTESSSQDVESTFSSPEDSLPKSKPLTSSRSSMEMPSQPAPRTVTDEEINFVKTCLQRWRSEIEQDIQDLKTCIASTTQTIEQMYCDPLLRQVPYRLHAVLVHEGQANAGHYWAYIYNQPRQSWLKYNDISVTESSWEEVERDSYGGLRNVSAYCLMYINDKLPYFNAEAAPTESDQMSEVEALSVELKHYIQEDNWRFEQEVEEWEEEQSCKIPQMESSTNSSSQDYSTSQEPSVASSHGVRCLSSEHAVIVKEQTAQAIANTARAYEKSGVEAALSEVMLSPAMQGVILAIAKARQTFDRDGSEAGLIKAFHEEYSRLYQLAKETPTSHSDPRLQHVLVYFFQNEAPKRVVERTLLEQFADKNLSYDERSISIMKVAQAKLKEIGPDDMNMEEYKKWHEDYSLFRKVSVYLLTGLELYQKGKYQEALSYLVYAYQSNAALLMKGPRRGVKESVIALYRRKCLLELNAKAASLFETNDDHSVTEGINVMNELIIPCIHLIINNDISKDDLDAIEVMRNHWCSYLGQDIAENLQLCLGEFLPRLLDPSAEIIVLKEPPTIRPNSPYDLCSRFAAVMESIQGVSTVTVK
Outline: as §1

Measured: log2 ratio of Biotin-Ahx-Ub-VS probe labelling

USP24, sequence (Q9UPU5 whole entry): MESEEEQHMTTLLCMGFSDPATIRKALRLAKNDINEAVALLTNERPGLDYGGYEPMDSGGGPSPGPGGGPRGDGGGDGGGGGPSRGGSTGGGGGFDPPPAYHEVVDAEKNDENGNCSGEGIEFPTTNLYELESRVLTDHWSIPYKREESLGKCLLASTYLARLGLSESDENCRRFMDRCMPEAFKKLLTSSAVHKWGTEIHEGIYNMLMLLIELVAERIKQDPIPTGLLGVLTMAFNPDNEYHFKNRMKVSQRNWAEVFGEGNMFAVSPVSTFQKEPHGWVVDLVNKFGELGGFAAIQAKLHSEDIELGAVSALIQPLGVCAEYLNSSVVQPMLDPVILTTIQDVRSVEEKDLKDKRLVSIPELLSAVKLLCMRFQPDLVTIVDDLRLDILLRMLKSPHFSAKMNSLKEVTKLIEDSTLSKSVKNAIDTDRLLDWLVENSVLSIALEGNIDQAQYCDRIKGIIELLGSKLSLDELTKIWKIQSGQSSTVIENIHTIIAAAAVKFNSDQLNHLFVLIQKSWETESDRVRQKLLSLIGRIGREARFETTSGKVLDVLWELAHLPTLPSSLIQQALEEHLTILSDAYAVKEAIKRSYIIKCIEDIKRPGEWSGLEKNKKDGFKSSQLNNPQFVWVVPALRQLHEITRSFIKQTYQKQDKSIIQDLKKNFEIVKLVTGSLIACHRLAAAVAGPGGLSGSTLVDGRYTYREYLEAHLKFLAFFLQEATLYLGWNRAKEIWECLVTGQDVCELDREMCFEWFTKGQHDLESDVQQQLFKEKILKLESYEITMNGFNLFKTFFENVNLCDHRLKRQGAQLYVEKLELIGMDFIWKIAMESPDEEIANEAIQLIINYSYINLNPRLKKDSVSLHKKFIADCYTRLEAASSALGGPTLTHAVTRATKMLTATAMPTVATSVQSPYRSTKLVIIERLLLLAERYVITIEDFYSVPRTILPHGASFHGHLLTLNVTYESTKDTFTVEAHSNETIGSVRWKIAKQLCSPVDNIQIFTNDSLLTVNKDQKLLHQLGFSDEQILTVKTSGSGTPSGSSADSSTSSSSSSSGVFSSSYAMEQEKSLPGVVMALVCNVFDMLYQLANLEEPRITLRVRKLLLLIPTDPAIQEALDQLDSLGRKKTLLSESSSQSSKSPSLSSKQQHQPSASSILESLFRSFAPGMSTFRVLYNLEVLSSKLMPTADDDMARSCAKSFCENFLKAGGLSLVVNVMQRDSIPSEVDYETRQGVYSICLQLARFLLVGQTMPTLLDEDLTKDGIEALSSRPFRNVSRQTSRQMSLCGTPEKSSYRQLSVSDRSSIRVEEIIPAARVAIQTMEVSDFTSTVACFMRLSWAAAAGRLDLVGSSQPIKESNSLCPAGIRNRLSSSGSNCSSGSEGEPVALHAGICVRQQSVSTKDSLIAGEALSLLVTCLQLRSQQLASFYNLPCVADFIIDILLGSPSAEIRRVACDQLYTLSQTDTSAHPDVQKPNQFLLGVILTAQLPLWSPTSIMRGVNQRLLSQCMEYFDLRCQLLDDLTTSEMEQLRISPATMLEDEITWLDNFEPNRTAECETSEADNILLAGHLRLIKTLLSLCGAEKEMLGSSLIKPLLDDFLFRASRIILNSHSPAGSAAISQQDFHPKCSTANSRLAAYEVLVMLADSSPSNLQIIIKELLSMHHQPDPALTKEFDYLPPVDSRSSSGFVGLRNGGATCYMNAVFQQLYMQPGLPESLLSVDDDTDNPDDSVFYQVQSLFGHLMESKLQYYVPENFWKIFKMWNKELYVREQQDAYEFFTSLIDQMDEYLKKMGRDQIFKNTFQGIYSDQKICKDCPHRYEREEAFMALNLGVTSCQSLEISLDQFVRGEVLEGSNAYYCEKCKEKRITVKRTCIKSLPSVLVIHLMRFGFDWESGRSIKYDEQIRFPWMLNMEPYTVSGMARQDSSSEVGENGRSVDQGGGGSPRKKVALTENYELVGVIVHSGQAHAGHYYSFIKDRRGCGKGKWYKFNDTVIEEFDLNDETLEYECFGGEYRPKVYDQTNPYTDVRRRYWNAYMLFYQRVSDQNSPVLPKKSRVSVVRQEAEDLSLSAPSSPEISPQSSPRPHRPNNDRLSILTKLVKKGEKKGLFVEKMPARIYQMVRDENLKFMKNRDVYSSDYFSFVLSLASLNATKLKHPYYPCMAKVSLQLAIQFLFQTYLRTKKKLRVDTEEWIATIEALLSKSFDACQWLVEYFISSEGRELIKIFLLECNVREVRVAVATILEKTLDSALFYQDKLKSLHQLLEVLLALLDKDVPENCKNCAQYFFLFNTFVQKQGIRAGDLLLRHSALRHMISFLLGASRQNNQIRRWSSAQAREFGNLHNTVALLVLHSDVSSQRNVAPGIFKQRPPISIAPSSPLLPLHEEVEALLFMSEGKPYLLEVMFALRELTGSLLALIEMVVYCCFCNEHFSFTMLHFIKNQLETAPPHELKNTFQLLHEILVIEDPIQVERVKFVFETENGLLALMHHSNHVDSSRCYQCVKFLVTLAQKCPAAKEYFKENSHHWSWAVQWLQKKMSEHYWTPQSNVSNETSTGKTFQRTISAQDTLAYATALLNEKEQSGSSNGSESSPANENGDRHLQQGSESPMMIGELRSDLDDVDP

Cl.Cn1c(CNC(=O)CCl)nc2cccnc21
inactive: USP19 -0.0671 | USP22 -0.175 | USP24 -0.218 | USP25 -0.148 | USP28 -0.316

Reference: the supplement of paper PMC11732987, “Enantioselective OTUD7B fragment discovery through chemoproteomics screening and high-throughput optimisation” (Communications Chemistry, 2025)
